Luc counter: Counterscreen for Luciferase (Kinase-Glo TM) Inhibition. Luciferin 4-monooxygenase (Photuris pensylvanica), Q27757. Kinase-Glo luciferase, ATP luminescence, 8 min. Potency, µM (series often up to 38.3 µM), usual class: inhibitors. 0.28% of 200,000 active. AID 1379, 2008; active means well fitted curve in the direction sought with a large enough effect; inconclusive means small, poorly fitted or top-dose-only effect, or another doubt; inactive means no such curve, though single readings can be large; an effect the other way counts as inactive or inconclusive; further: nearly all actives have a fitted effect of over 60% in size
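Luminescence was the read-out, taken after 8-minute incubation at ambient temperature. Luciferase turned over luciferin with 10 uM ATP in imidazole pH 7.2 buffer containing KCl, MgCl2, Tween 20 and BSA.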
LMNA splice mod: qHTS Assay for Modulators of Lamin A Splicing | Potency, µM (highest dose often 46.1 µM), actives largely listed as inhibitors | 0.01% of 200,000 active | HeLa LMNA splicing GFP/RFP minigene ratio, 48 h | AID 1487, 2009; active means well fitted inhibition curve with a large enough effect in the signal ratio, with a control signal flat, not every such curve was filed as active; inconclusive means small, poorly fitted or top-dose-only effect, or effect the other way, or a change in a side signal; the % refers to the signal ratio
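S3 HeLa stable clones carrying a lamin A-EGFP splicing minigene plus DsRed2 were seeded at 600 cells/well in Opti-MEM with 2% FBS, pin-dosed and incubated 48 h at 37°C. Acumen cytometry (488 nm) gave the GFP/RFP total-intensity ratio.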
ALDH1A1 block: qHTS Assay for Inhibitors of Aldehyde Dehydrogenase 1 (ALDH1A1); Aldehyde dehydrogenase 1A1 (Homo sapiens), P00352; 7.3% of 220,000 active; Potency, µM (series often up to 75.3 µM), actives largely listed as inhibitors; Purified ALDH1A1, NADH fluorescence, propionaldehyde substrate
Target sequence (P00352 whole entry, looked up): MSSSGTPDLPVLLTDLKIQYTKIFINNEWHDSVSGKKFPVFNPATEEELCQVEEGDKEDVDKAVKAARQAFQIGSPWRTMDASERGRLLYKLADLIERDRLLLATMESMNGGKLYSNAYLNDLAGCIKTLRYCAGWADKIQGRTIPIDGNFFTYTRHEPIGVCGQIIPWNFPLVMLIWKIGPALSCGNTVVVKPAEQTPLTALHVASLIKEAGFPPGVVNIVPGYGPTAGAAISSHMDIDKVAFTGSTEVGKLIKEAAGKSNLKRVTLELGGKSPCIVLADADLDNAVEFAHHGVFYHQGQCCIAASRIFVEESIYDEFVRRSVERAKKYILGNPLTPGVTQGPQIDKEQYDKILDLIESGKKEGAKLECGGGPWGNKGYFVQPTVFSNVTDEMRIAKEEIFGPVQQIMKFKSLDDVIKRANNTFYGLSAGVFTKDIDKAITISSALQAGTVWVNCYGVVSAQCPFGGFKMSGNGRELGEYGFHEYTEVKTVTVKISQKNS
HPGD block: qHTS Assay for Inhibitors of HPGD (15-Hydroxyprostaglandin Dehydrogenase); purified HPGD, NADH fluorescence kinetic, PGE2 substrate; 15-hydroxyprostaglandin dehydrogenase [NAD(+)] (Homo sapiens), P15428; Potency, µM, usual class: inhibitors; 4.3% of 150,000 active
Target sequence (P15428 whole entry, looked up): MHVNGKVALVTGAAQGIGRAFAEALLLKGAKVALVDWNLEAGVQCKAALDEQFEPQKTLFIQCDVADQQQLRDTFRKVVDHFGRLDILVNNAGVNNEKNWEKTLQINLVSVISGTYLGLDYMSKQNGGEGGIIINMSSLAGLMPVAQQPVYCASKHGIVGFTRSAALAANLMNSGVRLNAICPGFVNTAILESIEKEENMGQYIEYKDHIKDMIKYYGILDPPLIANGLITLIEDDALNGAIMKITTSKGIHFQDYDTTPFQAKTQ
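20 nM HPGD preincubated 15 min at room temperature with compound in 50 mM Tris-HCl pH 8, 0.01% Tween 20. Started with 1 mM NAD+ and 30 uM prostaglandin E2; NADH fluorescence (360/450 nm) read 5 times over 30-s intervals, last minus first.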
IMPase Li cell: qHTS Assay for Identifying the Cell-Membrane Permeable IMPase Inhibitors: Potentiation with Lithium; Potency, µM (doses to about 59.4 µM), most hits filed as inhibitors; 0.35% of 210,000 active; CHO-M1 cells, IP1 TR-FRET (IP-One), carbachol + lithium; active means well fitted curve in the direction sought with a large enough effect; inconclusive means small, poorly fitted or top-dose-only effect, or another doubt; inactive means no such curve, though single readings can be large; an effect the other way counts as inactive or inconclusive;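 further: IP1 builds up when IMPase is blocked and the TR-FRET signal falls; nearly all actives have a fitted effect of over 50% in size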
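Steps: plate 2000 CHO-M1 cells per well and culture 16–30 h; add compound and lithium; incubate 30 min, 37C; add d2-IP1 tracer and Eu cryptate anti-IP1 antibody in lysis buffer; read after 10 min at room temperature.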
Each line names hits and unclear results; the compound was inactive in the other large screens. Rows were chosen to be rich in hits. Some 9% of all compounds tested hit in one or more screens of this group. Unless noted, the call rests on the fitted dose curve; in most records, active means well fitted inhibition curve with a large enough effect (not every such curve was filed as active); inconclusive means small, poorly fitted or top-dose-only effect, or another doubt; inactive means no such curve, though single readings can be large or run the other way.

CCOC(=O)c1c(NC(=O)C(C)Sc2cn(C)c3ccccc23)sc2c1CCC2 (centres undefined)	ALDH1A1 block 25.1µM
NC(=O)C1CCCN(C(=O)c2ccc(Cl)cc2)C1 (centres undefined)	none
CCN(CC)C(=O)CSc1nnc(COc2ccccc2)n1N	none (no result: LMNA splice mod, HPGD block)
Cc1nc2cnc(N3CCN(C)CC3)nc2n(CCc2ccccc2)c1=O	ALDH1A1 block inconclusive (no result: Luc counter, HPGD block)
COCc1cc(C)nc(NCCc2ccccc2)c1C#N	ALDH1A1 block inconclusive, HPGD block inconclusive
CC(=O)n1cc(C(C[N+](=O)[O-])SCCN)c2ccccc21 (centres undefined)	HPGD block 25.1µM
S=c1[nH]nc(-c2cc(-c3ccco3)[nH]n2)n1-c1cccc2ccccc12	ALDH1A1 block inconclusive, HPGD block 11µM
COc1ccc(OCc2ccc(C(=O)N3CCOCC3)cc2)cc1	HPGD block 7.9µM
Cc1ccccc1-c1nc(CSc2nc3c(c(=O)[nH]2)CCC3)c(C)o1	HPGD block 4.5µM
O=C(CN1C(=O)CCSc2ccccc21)Nc1ccc2c(c1)OCCO2	none
O=C(c1cccc(F)c1)N1CCN(C(=O)c2nn3cccnc3c2Cl)CC1	ALDH1A1 block 20µM
O=C(O)c1ccc(C(=O)Nc2cccc(NC(=O)C3CCCO3)c2)cc1 (centres undefined)	HPGD block 22.4µM
CN(Cc1ccccc1)C(=O)N1CCOCC1	none (no result: Luc counter, LMNA splice mod, HPGD block, IMPase Li cell)
COc1ccc(N=C2S/C(=C\c3ccc(N4CCOCC4)o3)C(=O)N2CCc2c[nH]c3ccccc23)cc1	LMNA splice mod inconclusive, ALDH1A1 block 8.9µM, HPGD block inconclusive
COc1ccc(C(=O)CSc2n[nH]c(-c3ccco3)n2)cc1	HPGD block 3.5µM
CC1(C)CC(=O)C2=C(C1)NCN(Cc1ccccc1)C2	none
Cc1cc(C)c2c(=O)n(-c3ccccc3)[nH]c2n1	ALDH1A1 block inconclusive
O=C(NCC(=O)N1CC(O)CC1C(=O)N1CCCC1C(=O)OCc1ccccc1)OCc1ccccc1 (centres undefined)	none (no result: HPGD block)
O=c1c(-c2ccc(O)cc2)coc2cc(O)cc(O)c12	LMNA splice mod inconclusive, HPGD block 25µM
CC(=O)N1c2ccccc2N2C(c3c(C)c(C)cc(C)c3C)=NON12	LMNA splice mod inconclusive (no result: HPGD block)
O=C(CCc1ccccc1)NC(c1cccs1)c1cc(Cl)c2cccnc2c1O (centres undefined)	ALDH1A1 block inconclusive (no result: LMNA splice mod, HPGD block)
O=C(COC(=O)CCc1nc2ccccc2c(=O)[nH]1)Nc1ccc2c(c1)OCO2	none (no result: Luc counter, LMNA splice mod, HPGD block, IMPase Li cell)
O=C(Cc1ccccc1F)Nc1nc(-c2cccnc2)cs1	ALDH1A1 block 25.1µM (no result: LMNA splice mod, HPGD block)
CC(=O)Nc1ccc2c(c1)CCCN2C(=O)c1ccccc1	ALDH1A1 block 14µM
Nc1cc(Cl)ccc1N1CCCCC1	none (no result: HPGD block)
Cc1nn(-c2ccccc2)c2c1C(c1ccncc1)C(C#N)=C(N)O2 (centres undefined)	ALDH1A1 block 14µM
O=C(CSc1nc2ccccc2c2ccccc12)c1ccccc1	none (no result: LMNA splice mod)
O=C1NC(c2ccccc2)=N/C1=C/c1ccco1	Luc counter inconclusive, ALDH1A1 block 18µM, HPGD block inconclusive
Cn1c(NN)nc2sc3c(c2c1=O)CC(C)(C)OC3	HPGD block inconclusive
CCOC(=O)N1CCC(n2c(SCC(=O)NCc3ccccc3)nc3ccccc3c2=O)CC1	none
COc1ccc(OC)c(NS(=O)(=O)c2ccc(NC(C)=O)cc2)c1	none
CCn1c2ccccc2c2nnc(N3CCN(c4cccc(Cl)c4)CC3)nc21	none (no result: Luc counter, ALDH1A1 block, HPGD block, IMPase Li cell)
CC(C)Cc1csc(NC(=O)c2ccc(Cl)cc2)c1C(=O)O	LMNA splice mod inconclusive, HPGD block 18µM
CC1CCCN(C(=O)CN2CCN(C(=O)c3ccco3)CC2)C1 (centres undefined)	ALDH1A1 block 22.4µM
COC(=O)C[C@H](NC(=O)[C@H](C)NC(=O)[C@@H](NC(=O)OCc1ccccc1)C(C)C)C(=O)CF	none (no result: Luc counter, LMNA splice mod, HPGD block)
Cc1oc(-c2ccccc2Cl)nc1CSc1nc2ncccc2[nH]1	none (no result: Luc counter, ALDH1A1 block, HPGD block, IMPase Li cell)
CCOC(=O)C(C)/C(C)=N/NC(=O)CCC(=O)Nc1cc(C)ccc1C (centres undefined)	none (no result: LMNA splice mod, HPGD block)
CCn1c(-c2ccc(C(C)(C)C)cc2)n[nH]c1=S	ALDH1A1 block inconclusive, HPGD block inconclusive
CN(C)C(CNC(=O)c1ccc(S(=O)(=O)N(C)C)cc1)Cc1ccccc1 (centres undefined)	LMNA splice mod inconclusive, ALDH1A1 block inconclusive (no result: HPGD block)
COc1ccc(C)cc1-n1nnnc1SCC(=O)Nc1cc(C)on1	ALDH1A1 block 2µM
CCCCCCCCCCCCC/C=C/[C@@H](O)C(CO)NC(C)=O (some centres undefined)	none (no result: LMNA splice mod)
O=C(NCc1cccnc1)c1ccc(-c2cc3ccccc3oc2=O)cc1	LMNA splice mod inconclusive, ALDH1A1 block inconclusive (no result: HPGD block)
CCOc1ccc(C(C)=O)cc1CSc1nnc(-c2cccs2)n1CC1CCCO1 (centres undefined)	ALDH1A1 block 8.9µM
CC(C)CCNc1nc2c(c(=O)n(Cc3cccc(F)c3)c(=O)n2C)n1C	LMNA splice mod inconclusive, ALDH1A1 block 13µM, HPGD block inconclusive
O=C(Nc1cccn(Cc2c(F)cccc2Cl)c1=O)NC1CCCCC1	ALDH1A1 block 25µM (no result: LMNA splice mod, HPGD block)
Cc1ccc(NC(=O)CC2SC(=O)N(c3ccccc3)C2=O)cc1 (centres undefined)	ALDH1A1 block 10µM
COc1ccc(S(=O)(=O)Nc2ccc(S(=O)(=O)N3CCCCC3)cc2)cc1	ALDH1A1 block 0.355µM
CCN(CC)S(=O)(=O)c1cccc(-c2n[nH]c(=S)n2CC(C)C)c1	ALDH1A1 block 7.9µM (no result: Luc counter, LMNA splice mod, HPGD block)
CCOC(=O)CC1=NN(c2ccccc2)C(=O)/C1=C\c1ccc(N(C)C)cc1	ALDH1A1 block 5µM
COc1ccc(C(=O)/C=C/c2cn(CC(O)CN3CCOCC3)c3ccccc23)cc1 (centres undefined)	LMNA splice mod inconclusive, ALDH1A1 block inconclusive
CCOC(=O)Cc1ccc(NC(=O)N2CCSc3ccccc32)cc1	none (no result: Luc counter, ALDH1A1 block, HPGD block, IMPase Li cell)
COc1ccc(OC)c(NC=C2C(=O)OC3(CCCCC3)OC2=O)c1	ALDH1A1 block 0.089µM, HPGD block inconclusive
COc1ccc(NC(=O)COC(=O)c2ccc([N+](=O)[O-])o2)cc1Cl	ALDH1A1 block 22µM (no result: HPGD block)
OCCn1c(CSc2nnc(-c3ccco3)n2-c2ccccc2)nc2ccc(Cl)cc21	ALDH1A1 block 13µM, HPGD block inconclusive
O=C(CCN1CCC(c2cccs2)=N1)c1cccs1	LMNA splice mod inconclusive, ALDH1A1 block 3.16µM (no result: Luc counter, HPGD block, IMPase Li cell)
COc1cccc(-c2[nH]nc3c2C(c2ccoc2)C(C#N)=C(N)O3)c1 (centres undefined)	ALDH1A1 block 13µM, HPGD block 28µM
O=C(NN=C1CCCCC1)c1ccccc1OCc1ccc(F)cc1	LMNA splice mod inconclusive, ALDH1A1 block inconclusive

High-throughput results deposited in PubChem by National Center for Advancing Translational Sciences (NCATS).
